Assays:
Assay in all cases: log2 ratio of Biotin-Ahx-Ub-VS probe labelling (fragment/DMSO); higher = less target engagement (more negative = stronger competition), active = hit call of the paper (q ≤ 0.05, log2 ratio ≤ -1)
Details in all cases: compound concentration: 200 uM; treatment time: 3 h
USP42 = target: T1, USP42 (UniProt Q9H9J4)
T1 sequence (whole entry): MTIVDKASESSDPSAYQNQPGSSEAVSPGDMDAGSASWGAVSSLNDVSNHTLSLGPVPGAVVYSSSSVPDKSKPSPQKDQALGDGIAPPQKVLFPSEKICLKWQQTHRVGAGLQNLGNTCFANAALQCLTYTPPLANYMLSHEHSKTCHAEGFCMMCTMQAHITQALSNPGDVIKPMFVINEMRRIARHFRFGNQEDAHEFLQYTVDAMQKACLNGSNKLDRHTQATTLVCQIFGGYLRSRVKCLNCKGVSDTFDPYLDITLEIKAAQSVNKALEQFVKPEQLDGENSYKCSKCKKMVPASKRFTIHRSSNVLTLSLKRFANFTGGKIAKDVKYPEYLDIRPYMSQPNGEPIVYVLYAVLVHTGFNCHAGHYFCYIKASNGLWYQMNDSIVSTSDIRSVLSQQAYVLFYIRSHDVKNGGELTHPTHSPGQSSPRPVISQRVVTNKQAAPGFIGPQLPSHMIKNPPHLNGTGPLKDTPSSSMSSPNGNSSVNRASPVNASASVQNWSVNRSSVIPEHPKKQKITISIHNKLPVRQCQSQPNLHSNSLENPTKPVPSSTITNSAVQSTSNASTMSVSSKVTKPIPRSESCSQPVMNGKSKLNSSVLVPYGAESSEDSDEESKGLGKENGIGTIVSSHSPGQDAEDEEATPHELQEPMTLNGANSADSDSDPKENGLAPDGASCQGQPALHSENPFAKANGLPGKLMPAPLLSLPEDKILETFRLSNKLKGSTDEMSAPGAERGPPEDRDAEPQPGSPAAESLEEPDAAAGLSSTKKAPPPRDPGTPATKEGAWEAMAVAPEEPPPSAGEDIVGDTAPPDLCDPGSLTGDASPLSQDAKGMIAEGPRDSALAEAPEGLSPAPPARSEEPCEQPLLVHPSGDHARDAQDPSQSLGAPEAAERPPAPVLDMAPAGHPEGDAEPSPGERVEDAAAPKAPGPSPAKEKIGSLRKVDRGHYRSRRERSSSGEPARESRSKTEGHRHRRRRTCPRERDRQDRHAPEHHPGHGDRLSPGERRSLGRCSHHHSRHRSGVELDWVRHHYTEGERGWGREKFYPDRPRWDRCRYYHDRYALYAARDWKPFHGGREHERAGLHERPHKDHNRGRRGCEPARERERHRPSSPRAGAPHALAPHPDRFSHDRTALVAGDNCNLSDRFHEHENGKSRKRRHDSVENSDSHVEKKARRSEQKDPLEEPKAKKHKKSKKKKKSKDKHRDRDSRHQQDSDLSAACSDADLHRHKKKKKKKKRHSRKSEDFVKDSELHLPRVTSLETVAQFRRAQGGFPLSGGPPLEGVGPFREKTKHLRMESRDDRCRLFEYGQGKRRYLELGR
How it was run: (§1)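 HEK293T lysate (495 µg per sample, in Tris/CHAPS/IGEPAL buffer with protease inhibitors) was exposed in triplicate for 3 h to fragment at 200 µM or to vehicle, then to Biotin-Ahx-Ub-VS at 0.5 µM final for 1 h. Labelled DUBs were enriched on NeutrAvidin, digested with LysC and trypsin, and analysed by diaPASEF LC-MS/MS. Spectronaut label-free quantities were normalised to the global median, and values are average log2 ratios of fragment over vehicle from an unpaired t-test. Only proteins with ≥2 unique peptides were used.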

USP46 = USP46 (UniProt P62068)
How it was run: as §1

USP47 = target: T2, USP47 (UniProt Q96K76)
T2 sequence (whole entry): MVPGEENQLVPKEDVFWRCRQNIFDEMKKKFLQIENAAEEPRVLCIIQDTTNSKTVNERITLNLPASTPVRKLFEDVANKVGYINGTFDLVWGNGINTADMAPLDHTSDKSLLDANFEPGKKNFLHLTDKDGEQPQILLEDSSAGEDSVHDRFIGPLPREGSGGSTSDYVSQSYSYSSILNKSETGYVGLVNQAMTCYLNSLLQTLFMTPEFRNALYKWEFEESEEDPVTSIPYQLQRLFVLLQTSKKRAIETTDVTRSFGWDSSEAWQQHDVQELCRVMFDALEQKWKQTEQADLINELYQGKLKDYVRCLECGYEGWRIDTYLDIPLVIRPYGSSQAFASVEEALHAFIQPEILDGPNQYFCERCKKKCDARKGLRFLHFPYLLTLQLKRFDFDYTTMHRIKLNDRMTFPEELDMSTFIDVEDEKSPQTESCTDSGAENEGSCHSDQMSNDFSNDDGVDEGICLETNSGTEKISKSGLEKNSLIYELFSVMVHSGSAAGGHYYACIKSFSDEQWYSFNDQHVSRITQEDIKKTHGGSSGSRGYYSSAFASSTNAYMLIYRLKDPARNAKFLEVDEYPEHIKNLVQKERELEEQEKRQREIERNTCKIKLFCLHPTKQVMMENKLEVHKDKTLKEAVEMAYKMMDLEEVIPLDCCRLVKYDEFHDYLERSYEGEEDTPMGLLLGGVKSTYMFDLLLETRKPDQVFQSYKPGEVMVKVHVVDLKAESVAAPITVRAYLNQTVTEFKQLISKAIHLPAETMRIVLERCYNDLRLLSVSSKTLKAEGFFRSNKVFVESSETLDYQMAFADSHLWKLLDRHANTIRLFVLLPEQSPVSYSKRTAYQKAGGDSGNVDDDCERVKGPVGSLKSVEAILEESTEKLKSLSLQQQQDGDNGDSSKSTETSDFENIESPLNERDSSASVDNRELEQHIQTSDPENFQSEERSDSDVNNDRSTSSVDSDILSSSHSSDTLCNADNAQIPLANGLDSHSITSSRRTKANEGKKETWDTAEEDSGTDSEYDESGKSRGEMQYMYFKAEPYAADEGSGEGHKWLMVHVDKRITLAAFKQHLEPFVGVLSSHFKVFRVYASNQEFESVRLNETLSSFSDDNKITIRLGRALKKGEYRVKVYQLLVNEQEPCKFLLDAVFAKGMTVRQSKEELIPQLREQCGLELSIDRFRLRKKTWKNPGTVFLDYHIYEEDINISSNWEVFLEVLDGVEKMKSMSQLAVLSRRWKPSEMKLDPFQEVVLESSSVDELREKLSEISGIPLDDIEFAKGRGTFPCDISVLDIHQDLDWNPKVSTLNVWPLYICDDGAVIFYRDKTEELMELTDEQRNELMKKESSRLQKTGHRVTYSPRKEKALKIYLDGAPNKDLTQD
How it was run: as §1

USP48 = target: T3, USP48 (UniProt Q86UV5)
T3 sequence (whole entry): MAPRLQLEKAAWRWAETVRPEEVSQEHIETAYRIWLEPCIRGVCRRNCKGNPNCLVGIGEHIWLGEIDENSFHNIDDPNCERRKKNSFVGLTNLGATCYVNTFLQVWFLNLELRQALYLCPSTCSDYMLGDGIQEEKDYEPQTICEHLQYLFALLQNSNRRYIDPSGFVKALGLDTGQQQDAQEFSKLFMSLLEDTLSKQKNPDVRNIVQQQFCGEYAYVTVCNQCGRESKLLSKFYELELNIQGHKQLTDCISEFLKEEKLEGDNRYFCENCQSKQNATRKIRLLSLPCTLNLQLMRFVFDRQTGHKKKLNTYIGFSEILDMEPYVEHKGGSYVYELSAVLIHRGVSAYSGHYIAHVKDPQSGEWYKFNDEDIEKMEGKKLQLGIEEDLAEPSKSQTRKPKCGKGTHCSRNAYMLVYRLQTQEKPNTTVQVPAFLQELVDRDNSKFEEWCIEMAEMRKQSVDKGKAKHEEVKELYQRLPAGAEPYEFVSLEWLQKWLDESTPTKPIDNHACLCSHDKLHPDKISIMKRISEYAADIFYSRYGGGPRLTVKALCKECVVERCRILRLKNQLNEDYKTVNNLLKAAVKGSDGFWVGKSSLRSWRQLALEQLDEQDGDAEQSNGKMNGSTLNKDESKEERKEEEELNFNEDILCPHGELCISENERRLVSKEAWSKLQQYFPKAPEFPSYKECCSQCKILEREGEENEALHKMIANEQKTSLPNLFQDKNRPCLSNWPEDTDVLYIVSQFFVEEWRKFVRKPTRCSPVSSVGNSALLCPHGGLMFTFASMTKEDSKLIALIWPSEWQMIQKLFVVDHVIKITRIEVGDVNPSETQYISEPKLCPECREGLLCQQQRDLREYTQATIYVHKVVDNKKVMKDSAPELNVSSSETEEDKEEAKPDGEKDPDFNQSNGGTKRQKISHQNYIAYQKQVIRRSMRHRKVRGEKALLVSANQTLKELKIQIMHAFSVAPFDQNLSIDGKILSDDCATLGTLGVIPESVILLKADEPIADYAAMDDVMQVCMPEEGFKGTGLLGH
How it was run: as §1

USP5 = target: T4, USP5 (UniProt P45974)
T4 sequence (whole entry): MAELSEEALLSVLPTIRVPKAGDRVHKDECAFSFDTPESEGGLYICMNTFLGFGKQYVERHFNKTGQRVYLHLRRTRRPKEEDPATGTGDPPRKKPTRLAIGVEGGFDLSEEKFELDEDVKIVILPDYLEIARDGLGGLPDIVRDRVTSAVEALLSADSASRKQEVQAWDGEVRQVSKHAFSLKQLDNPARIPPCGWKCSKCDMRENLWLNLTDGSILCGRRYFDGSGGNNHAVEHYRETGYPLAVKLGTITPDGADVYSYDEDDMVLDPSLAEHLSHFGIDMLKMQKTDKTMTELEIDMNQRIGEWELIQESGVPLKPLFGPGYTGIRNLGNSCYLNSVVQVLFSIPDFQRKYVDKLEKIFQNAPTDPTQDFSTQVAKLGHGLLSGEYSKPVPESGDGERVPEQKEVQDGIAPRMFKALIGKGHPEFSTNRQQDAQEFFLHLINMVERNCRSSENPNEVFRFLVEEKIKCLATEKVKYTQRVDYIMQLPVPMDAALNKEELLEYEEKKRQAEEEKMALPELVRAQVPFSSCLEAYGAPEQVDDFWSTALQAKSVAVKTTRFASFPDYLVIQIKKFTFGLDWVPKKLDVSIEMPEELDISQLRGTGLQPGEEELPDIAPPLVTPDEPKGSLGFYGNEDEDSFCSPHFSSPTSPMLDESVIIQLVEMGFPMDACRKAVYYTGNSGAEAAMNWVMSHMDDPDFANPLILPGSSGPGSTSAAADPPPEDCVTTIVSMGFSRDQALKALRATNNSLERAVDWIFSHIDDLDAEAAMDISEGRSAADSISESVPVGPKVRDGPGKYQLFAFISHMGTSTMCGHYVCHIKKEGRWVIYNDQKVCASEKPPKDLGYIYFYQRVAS
How it was run: as §1

USP54 = USP54 (UniProt Q70EL1)
How it was run: as §1

USP7 = USP7 (UniProt Q93009)
How it was run: as §1

USP8 = target: T5, USP8 (UniProt P40818)
T5 sequence (whole entry): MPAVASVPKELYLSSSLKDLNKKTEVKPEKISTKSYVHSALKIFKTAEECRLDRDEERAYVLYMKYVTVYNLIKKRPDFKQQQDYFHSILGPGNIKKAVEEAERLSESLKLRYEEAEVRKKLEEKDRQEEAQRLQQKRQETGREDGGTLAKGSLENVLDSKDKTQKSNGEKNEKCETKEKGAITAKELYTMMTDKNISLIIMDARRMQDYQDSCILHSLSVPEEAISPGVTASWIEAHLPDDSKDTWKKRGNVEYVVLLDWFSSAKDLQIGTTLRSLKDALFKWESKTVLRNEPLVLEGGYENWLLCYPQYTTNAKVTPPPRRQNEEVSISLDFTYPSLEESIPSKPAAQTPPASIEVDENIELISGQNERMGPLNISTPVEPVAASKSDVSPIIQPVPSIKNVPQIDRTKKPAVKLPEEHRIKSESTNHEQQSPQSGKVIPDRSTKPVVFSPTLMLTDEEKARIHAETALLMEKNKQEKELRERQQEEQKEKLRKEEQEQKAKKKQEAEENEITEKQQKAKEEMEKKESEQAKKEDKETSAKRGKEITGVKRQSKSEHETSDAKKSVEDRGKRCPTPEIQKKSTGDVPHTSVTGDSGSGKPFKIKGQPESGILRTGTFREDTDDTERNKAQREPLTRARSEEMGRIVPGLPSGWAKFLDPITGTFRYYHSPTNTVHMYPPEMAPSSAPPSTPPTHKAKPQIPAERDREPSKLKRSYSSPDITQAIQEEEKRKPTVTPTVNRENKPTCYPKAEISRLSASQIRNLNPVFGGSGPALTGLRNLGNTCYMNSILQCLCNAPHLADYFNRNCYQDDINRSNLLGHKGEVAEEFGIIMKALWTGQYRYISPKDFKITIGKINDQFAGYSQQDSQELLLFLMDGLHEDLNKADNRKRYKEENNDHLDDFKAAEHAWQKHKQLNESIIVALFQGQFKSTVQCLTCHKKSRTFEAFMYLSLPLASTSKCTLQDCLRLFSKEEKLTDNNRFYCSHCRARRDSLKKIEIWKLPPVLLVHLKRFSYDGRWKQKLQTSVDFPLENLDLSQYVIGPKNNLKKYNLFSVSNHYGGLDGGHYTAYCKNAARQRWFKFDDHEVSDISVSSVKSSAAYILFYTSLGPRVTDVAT
How it was run: as §1

Measured: log2 ratio of Biotin-Ahx-Ub-VS probe labelling

USP54, sequence (Q70EL1 whole entry): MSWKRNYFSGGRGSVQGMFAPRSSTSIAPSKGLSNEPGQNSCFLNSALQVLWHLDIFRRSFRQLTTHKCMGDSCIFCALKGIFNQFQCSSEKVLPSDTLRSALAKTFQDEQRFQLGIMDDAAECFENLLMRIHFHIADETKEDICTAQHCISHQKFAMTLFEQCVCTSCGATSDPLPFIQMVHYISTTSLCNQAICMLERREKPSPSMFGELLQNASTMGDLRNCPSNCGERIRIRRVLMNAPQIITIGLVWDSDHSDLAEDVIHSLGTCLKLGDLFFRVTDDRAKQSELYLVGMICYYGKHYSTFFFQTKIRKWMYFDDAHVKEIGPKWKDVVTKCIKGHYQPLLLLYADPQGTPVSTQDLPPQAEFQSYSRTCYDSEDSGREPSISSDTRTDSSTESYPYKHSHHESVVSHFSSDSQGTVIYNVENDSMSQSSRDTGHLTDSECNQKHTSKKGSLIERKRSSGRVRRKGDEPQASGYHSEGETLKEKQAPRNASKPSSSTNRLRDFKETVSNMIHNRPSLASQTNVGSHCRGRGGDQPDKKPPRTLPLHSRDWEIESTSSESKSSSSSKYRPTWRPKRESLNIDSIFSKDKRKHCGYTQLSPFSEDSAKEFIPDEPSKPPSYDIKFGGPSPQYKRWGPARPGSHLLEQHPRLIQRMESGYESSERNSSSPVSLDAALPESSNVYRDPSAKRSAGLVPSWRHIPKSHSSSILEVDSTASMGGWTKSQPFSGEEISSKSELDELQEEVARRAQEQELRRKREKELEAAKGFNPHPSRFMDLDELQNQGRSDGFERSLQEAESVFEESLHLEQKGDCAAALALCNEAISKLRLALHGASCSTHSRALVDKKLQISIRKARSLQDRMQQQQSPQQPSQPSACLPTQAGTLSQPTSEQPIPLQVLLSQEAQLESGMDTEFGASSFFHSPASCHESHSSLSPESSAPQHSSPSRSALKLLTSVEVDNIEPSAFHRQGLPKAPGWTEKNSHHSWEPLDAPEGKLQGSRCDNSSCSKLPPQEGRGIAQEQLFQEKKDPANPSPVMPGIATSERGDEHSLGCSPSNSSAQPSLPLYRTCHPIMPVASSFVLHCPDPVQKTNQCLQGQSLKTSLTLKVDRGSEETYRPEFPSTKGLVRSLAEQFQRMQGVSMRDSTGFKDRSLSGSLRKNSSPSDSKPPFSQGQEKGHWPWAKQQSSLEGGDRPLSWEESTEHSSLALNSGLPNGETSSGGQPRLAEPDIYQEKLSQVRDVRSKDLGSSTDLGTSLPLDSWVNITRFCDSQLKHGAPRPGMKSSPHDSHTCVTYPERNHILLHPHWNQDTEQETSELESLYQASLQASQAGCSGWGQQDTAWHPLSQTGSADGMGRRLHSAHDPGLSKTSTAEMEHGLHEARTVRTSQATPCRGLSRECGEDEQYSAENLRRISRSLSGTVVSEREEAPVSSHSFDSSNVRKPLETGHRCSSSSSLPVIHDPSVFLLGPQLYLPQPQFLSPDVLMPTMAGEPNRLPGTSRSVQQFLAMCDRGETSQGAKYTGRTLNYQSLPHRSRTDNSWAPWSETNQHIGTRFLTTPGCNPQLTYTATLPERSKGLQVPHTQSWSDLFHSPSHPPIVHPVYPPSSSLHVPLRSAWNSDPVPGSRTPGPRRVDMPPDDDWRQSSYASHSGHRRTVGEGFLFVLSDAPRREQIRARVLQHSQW
USP46, sequence (P62068 whole entry): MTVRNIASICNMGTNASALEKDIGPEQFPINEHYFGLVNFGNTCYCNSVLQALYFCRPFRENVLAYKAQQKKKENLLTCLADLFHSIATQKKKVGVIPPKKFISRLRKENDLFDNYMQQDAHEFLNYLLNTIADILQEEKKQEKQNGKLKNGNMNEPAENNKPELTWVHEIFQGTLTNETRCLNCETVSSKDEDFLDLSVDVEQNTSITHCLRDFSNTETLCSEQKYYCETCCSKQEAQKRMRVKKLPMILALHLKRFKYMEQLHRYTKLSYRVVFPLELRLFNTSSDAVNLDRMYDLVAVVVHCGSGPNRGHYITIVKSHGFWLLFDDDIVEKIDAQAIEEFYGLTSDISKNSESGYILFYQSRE
USP7, sequence (Q93009 whole entry, looked up): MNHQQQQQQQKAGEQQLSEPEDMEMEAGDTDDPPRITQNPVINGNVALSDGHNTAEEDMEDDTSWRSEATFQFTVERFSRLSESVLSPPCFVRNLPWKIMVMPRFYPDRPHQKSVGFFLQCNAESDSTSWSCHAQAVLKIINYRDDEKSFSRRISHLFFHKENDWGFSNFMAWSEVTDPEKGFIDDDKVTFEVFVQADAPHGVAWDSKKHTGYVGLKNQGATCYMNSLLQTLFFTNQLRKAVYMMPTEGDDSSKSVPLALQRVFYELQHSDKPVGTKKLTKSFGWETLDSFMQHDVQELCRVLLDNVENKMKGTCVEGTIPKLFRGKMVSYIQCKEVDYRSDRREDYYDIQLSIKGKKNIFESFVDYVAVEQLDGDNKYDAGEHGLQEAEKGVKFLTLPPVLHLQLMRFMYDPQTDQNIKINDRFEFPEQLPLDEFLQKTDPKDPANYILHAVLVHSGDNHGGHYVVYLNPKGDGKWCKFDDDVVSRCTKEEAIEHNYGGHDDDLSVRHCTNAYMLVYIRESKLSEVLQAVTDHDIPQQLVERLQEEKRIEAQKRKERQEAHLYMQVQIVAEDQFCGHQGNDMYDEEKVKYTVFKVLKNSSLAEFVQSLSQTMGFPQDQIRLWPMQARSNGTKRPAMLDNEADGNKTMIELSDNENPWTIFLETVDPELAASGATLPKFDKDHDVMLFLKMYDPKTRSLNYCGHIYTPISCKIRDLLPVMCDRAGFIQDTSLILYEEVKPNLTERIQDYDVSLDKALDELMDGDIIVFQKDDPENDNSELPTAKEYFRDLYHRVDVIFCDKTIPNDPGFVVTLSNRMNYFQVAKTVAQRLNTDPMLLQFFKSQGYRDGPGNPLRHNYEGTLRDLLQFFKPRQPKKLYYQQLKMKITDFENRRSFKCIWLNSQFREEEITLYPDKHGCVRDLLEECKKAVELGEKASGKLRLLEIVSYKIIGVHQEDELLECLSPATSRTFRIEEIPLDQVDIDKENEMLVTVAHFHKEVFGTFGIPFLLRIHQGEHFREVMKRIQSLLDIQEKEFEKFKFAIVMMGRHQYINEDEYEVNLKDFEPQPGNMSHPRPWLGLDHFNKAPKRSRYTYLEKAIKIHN

O=C(CCl)N[C@H]1CCS(=O)(=O)c2ccccc21
inactive: USP42 0.186 | USP46 0.0271 | USP47 -0.0612 | USP48 -0.022 | USP5 -0.472 | USP54 -0.274 | USP7 -0.346 | USP8 -0.0621

Reference: the supplement of paper PMC11732987, “Enantioselective OTUD7B fragment discovery through chemoproteomics screening and high-throughput optimisation” (Communications Chemistry, 2025)
